Bioassay records from PubChem BioAssay.
PriA SSB inh – inhibitors of Klebsiella pneumoniae PriA binding to SSB C-terminal tail, primary screen, biochemical, AlphaScreen. 430,000 tested, 0.6% active. AlphaScreen SSBct-PriA binding, biotinylated peptide. PriA–SSB C-terminal tail interaction (Klebsiella pneumoniae). inhibition, % at 33 µM; in the data active = inhibition mostly above about 37%, no sharp cut-off; inactive = mostly below about 20%;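 note: plate controls were negative control peptide for no effect and reference peptide for full effect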
Vc quorum ag – inducers of Vibrio cholerae quorum light production without autoinducers, primary screen, BH1578 luxS cqsA deficient, single point; activation, % at 18.7 µM; AID 588436, 2011; V. cholerae BH1578 lux reporter, luminescence, 6 h; 350,000 tested, 0.16% active; in the data active = activation mostly above about 9.7%, no sharp cut-off
PrP UTR inh – inhibition of PrP 5' UTR reporter expression. 340,000 tested, 0.35% active. AID 488862, 2010. cell-based PrP 5' UTR mRNA reporter, plate reader. inhibition, % (concentration not given with the values); in the data active = inhibition above about 52%; note: 0 = median of the neutral control wells
PrPC surface inh – inhibitors of human cell surface prion protein PrPC, primary screen, cell-based, TR-FRET; inhibition, % at 13.8 µM; AID 720596, 2013; Major prion protein (Homo sapiens), P04156; 370,000 tested, 0.43% active; TR-FRET read-out; in the data active = inhibition above about 24%; note: 0% = median of the test wells and 100% = reference compound wells
FadD28 binding – inhibitors of FadD28 bisubstrate probe binding, primary screen, biochemical, fluorescence polarization, single point; 360,000 tested, 0.22% active; Mycobacterium tuberculosis FadD28 fatty-acid-AMP ligase; inhibition, % at 12.5 µM; in the data active = inhibition above about 8.5%, passing the limit was not always enough
PrPC confirm – confirmation of inhibitors of cell surface human prion protein, confirmation, cell-based, TR-FRET | shares compounds with PrPC surface inh | cell surface PrPC level | inhibition, % at 13.8 µM | 1,500 tested, 65% active; in the data active = inhibition above about 25%
LD9 tox – cytotoxicity in LD9 cells, cytotoxicity control for cell surface PrPc inhibitor project, cell-based, luminescence, high throughput | inhibition, % at 13.8 µM | AID 743201, 2013 | 1,500 tested, 29% active | shares compounds with PrPC surface inh | luminescence viability; in the data active = inhibition above about 9.5%
* hit, by the source's call. Hits are enriched below; roughly 1.4% of the tested compounds scored in any of these assays.

For CC1CCN(c2ccc3nnc(CCC(=O)N4CCN(c5ccc(F)cc5)CC4)n3n2)CC1 the results were PriA SSB inh 0.9, Vc quorum ag inactive, PrP UTR inh -18.8, PrPC surface inh 40.2*, FadD28 binding -0.1, PrPC confirm -5.7 and LD9 tox -2.8.
`CSc1cccc(C(=O)Nc2nc3ccc4sc(C)nc4c3s2)c1` gave PriA SSB inh -9.0.
`Cc1ccc(Cc2c(-c3ccc(C#N)cc3)nc3ccc(Br)cn23)cc1` gave Vc quorum ag -0.8, PrPC surface inh 42.1*, FadD28 binding -5.2, PrPC confirm 46.7* and LD9 tox 1.6.
Screening Cc1ccc(S(=O)(=O)N(C)c2c(C)ccc(S(=O)(=O)Nc3ccncc3)c2C)cc1 returned PriA SSB inh 3.8, Vc quorum ag inactive, PrP UTR inh -3.2, PrPC surface inh 3.6 and FadD28 binding -4.9.
`Oc1c(Br)cc(Br)cc1Br` gave PriA SSB inh -5.7, Vc quorum ag -0.5, PrP UTR inh -8.1, PrPC surface inh 7.7 and FadD28 binding -2.9.
Screening COc1ccc(C(=O)Nc2ccc(NC(=O)c3cc(OC)c(OC)c(OC)c3)cn2)cc1 returned PriA SSB inh 8.3, Vc quorum ag -1.2, PrP UTR inh -14.0, PrPC surface inh 43.5*, FadD28 binding -2.7, PrPC confirm 37.6* and LD9 tox 2.4.
`Cc1cccc(C)c1-n1c(SCC(=O)N2CC(=O)Nc3ccccc32)nc2ccccc2c1=O` gave PriA SSB inh -1.8, Vc quorum ag inactive, PrP UTR inh -14.8, PrPC surface inh 26.8*, FadD28 binding -22.4, PrPC confirm 18.2 and LD9 tox 0.5.
O=C(Nc1ccccc1Cl)c1ccccc1 was read as PriA SSB inh -1.2, Vc quorum ag -1.6, PrP UTR inh -36.4, PrPC surface inh 5.6 and FadD28 binding -1.1.
`COc1ccc(-c2cc(-c3ccc(Cl)cc3)nc(SCC(=O)NCC3CCCO3)c2C#N)cc1` (stereo unspecified) gave PriA SSB inh -3.0.
For CCOC(=O)C(C)Oc1cccc2c(=O)n(CC(=O)NCCc3ccccc3)ccc12 (stereo unspecified) the results were PriA SSB inh 0.2, Vc quorum ag -0.2, PrP UTR inh -70.5, PrPC surface inh 4.0 and FadD28 binding -1.4.
`CN(C)S(=O)(=O)c1ccc(C(=O)NNc2nc3c(F)cccc3s2)cc1` gave PriA SSB inh 24.0.
CSc1ncccc1C(=O)Nc1ccc(CC(=O)N(C)C)cc1 was read as PriA SSB inh -15.0.
Screening CC(C)c1nc(SCC(=O)NC2CCCCC2)c2ccccc2n1 returned PriA SSB inh -13.3, Vc quorum ag inactive, PrP UTR inh 7.5, PrPC surface inh 3.4 and FadD28 binding -1.3.
Screening O=C(Nc1ccc2c(c1)OCO2)c1cc(-c2ccc(O)cc2)on1 returned PriA SSB inh 11.4, Vc quorum ag -0.2, PrP UTR inh -112.3, PrPC surface inh 32.0*, FadD28 binding -2.7, PrPC confirm 17.6 and LD9 tox 4.9.
`Oc1ccc(Cl)cc1N=Nc1ccccc1` gave PriA SSB inh 58.1, Vc quorum ag 0.4, PrP UTR inh -22.6, PrPC surface inh -7.9 and FadD28 binding -3.3.
Screening O=C(NCc1cc(-c2ccccc2)on1)c1ccco1 returned PriA SSB inh -13.0.
For O=C(Cc1ccc(-c2ccccc2)cc1)Nc1ccc(CC(=O)NC2CC2)cc1 the results were PriA SSB inh -5.0.
`CCC1(CC)Cc2ccccc2-c2[nH]c(=S)[nH]c(=O)c21` gave PriA SSB inh -11.6, Vc quorum ag -0.6, PrP UTR inh -17.0, PrPC surface inh 79.4*, FadD28 binding 2.9, PrPC confirm 100.2* and LD9 tox -1.9.
Screening O=C(CSc1cccc2cccc(Cl)c12)NC1=NCCS1 returned PriA SSB inh -13.7, Vc quorum ag inactive, PrP UTR inh -21.3, PrPC surface inh 28.6*, FadD28 binding -1.3, PrPC confirm 44.6* and LD9 tox -3.8.
`COC(=O)c1ccc(C(=O)NCC#CCOc2ccc3c(c2)OCO3)cc1` gave PriA SSB inh 1.0.
Screening Nc1ccc2cc3[nH]c4cc(N)ccc4c3nc2c1 returned PriA SSB inh -12.1, PrP UTR inh -37.4, PrPC surface inh 27.2*, FadD28 binding inconclusive, PrPC confirm 10.5 and LD9 tox 31.4*.
For O=C1C=CC(O)(c2cc(=O)c3c(O)cc(O)cc3o2)C=C1 the results were PriA SSB inh -12.4, Vc quorum ag inactive, PrP UTR inh -65.2, PrPC surface inh 82.2*, FadD28 binding -2.6, PrPC confirm 76.8* and LD9 tox 59.2*.
For OC(COc1ccc2ccccc2c1Br)Cn1cnc(-c2ccccc2)c1 (stereo unspecified) the results were PriA SSB inh 1.5, Vc quorum ag -0.3, PrP UTR inh -10.2, PrPC surface inh 65.4*, FadD28 binding -2.6, PrPC confirm 83.6* and LD9 tox 0.6.
`CC(N)C(=O)NC1C2C(=C(O)CC(O)C2O)C(=O)OC1(C)C(Cl)Cl` (stereo unspecified) gave PriA SSB inh -0.6, Vc quorum ag inactive, PrP UTR inh 21.7, PrPC surface inh 93.5*, FadD28 binding -2.5, PrPC confirm 99.8* and LD9 tox 25.6*.
For COc1ccc(C(=O)C=C(C)Nc2ccc3c(c2)OCO3)cc1 the results were PriA SSB inh 8.3.
Screening Brc1ccc(NN=C(N=Nc2nn[nH]n2)c2ccccc2)cc1 returned PriA SSB inh 74.1.
`NC(c1csc(Nc2ncccn2)n1)c1ccccc1Cl` (stereo unspecified) gave Vc quorum ag -0.2, PrPC surface inh 32.7*, FadD28 binding -1.4, PrPC confirm 18.8 and LD9 tox -7.9.
COc1cc2sc3cc(NCc4ccc5c(c4)OCO5)ccc3c(=O)c2cc1OC was read as PriA SSB inh -10.6, Vc quorum ag -0.4, PrP UTR inh -17.1, PrPC surface inh 39.1*, FadD28 binding -13.3, PrPC confirm 67.0* and LD9 tox 3.0.
`N#CCc1c(C#N)c(N)nc(N2CCN(S(=O)(=O)c3ccccc3F)CC2)c1C#N` gave PriA SSB inh -17.9, Vc quorum ag inactive, PrP UTR inh -8.6, PrPC surface inh 31.1*, FadD28 binding -2.3, PrPC confirm 10.9 and LD9 tox 16.4*.
Cc1ccc(C)c(SCC(=O)OCC(=O)Nc2ncc(C(F)(F)F)cc2Cl)c1 was read as PriA SSB inh -13.6, Vc quorum ag inactive, PrP UTR inh -22.0, PrPC surface inh 2.6 and FadD28 binding -0.6.
